# NS1 function inh = influenza NS1 inhibition. AID 2326. Potency, µM (top dose mostly 46.1 µM), for the others: at the highest dose activity, positive = more growth. 0.4% of 270,000 active; note: potency is the fitted concentration of half-maximal effect; actives are rising curves; nearly all actives have a fitted effect of over 50% in size
#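 Read-out: OD600 growth recovery of NS1-expressing budding yeast. Cells grown overnight at 30C in -URA glucose medium, washed, resuspended and diluted 1:100 in 2% galactose assay medium, pH 6.0. Same strain lacking NS1 served as positive control.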
# Pf growth 48h = inhibits P. falciparum growth in the first generation, 48 h; P. falciparum luciferase growth in erythrocytes, 48 h; Potency, µM (highest dose often 28.7 µM), for the others: top-dose activity change, negative = inhibition, usual class: inhibitors; 5.9% of 310,000 active; AID 504832; active = well fitted inhibition curve with a large enough effect; inconclusive = small, poorly fitted or top-dose-only effect, or another doubt; inactive = no such curve, though single readings can be large or run the other way; note: potency is the fitted concentration of half-maximal effect; % is set by controls: 0 for no effect and ±100 for the full control effect
#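 Parasite viability was followed by luminescence of a genomically integrated firefly luciferase. Cultures held 0.1% parasitemia at 2% hematocrit (final), incubated under 5% CO2 at 37 C.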
# SARS PLpro yeast = SARS-CoV PLP inhibition in yeast; S. cerevisiae expressing SARS-CoV PLpro, growth rescue; 0.19% of 330,000 active; Potency, µM (doses to about 32.9 µM), inactives show at the top dose activity, positive = growth rescue, actives largely listed as activators; AID 485353; note: potency is the fitted concentration of half-maximal effect; 0% is about no effect; nearly all actives have a fitted effect of over 55% in size
# Pf growth 96h = P. falciparum growth inhibition at 96 hour, primary screen for plastid delayed-death inhibitors | P. falciparum luciferase reporter growth, 96 h | Potency, µM (titrated, usually from 28.7 µM), for the others: top-dose activity change, negative = inhibition, usual class: inhibitors | 6.9% of 320,000 active; active = well fitted inhibition curve with a large enough effect; inconclusive = small, poorly fitted or top-dose-only effect, or another doubt; inactive = no such curve, though single readings can be large or run the other way; note: potency is the fitted concentration of half-maximal effect; % is set by controls: 0 for no effect and ±100 for the full control effect
#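 P. falciparum expressing integrated firefly luciferase, in erythrocytes at 2% hematocrit, 0.05% parasitemia, incubated with compounds 96 h at 37 C, 5% CO2. Growth inhibition read as loss of luminescence; two-generation exposure targets delayed-death apicoplast inhibitors.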
# Shiga toxin inh = inhibitors of Shiga toxin in Vero cells; inhibition, % at 38.7 µM; 9.2% of 290,000 active; AID 2315; Vero cells, Shiga toxin protein synthesis inhibition reporter; in the data active = inhibition mostly above about 28%, no sharp cut-off; inactive = mostly below about 43%; note: 0% is about no effect
# CHX counter = counter-screen hit for Shiga toxin inhibitors, cycloheximide; cell reporter, cycloheximide protein synthesis inhibition counterscreen; max response, %; 12% of 300,000 active; AID 2314; in the data active = max response mostly above about 13%, no sharp cut-off; inactive = mostly below about 14%; note: read at 38.3 µM for the half of the compounds with a filed dose; 0% is about no effect
# Numbers without * were called inactive; ? = inconclusive; / = no result given; [ ] = dose if it differs, or a comment. Compounds with a hit are over-represented: about 21% of the library has one in this group of screens. Unless noted, calls come from the whole dose curve.
SMILES,NS1 function inh,Pf growth 48h,SARS PLpro yeast,Pf growth 96h,Shiga toxin inh,CHX counter
COc1ccc(NC(=O)c2cnc3sccn3c2=O)cc1,-18%,107%,0%,45%,43*,27*
Cc1ccc(Cl)c(OCCN2CCCC(C)C2)c1 (stereo not given),-29%,-24%,-16%,4%,12,-2
O=C(COC(=O)c1cc(=O)c2ccccc2o1)Nc1ccc2ccccc2c1,5%,17%,-12%,81%,-22,11*
CSC1=NCCN1C(=O)c1ccc(Br)o1,?,/,21%,?,92*,39*
Cc1ccc(-c2nc(N)n(S(C)(=O)=O)n2)cc1,8%,29%,0%,-3%,40,30*
O=C(NCc1ccc2c(c1)CCO2)Nc1cccc(C(F)(F)F)c1,3%,-14%,0%,?,25,-2
CCN(CC)c1ccc(NC(=O)c2ccc3c(c2)OCO3)c(C)c1,-7%,4%,8%,131%,13,17*
Cc1cc(Sc2nc(NC(C)C)nc(NC(C)C)n2)nc(Cl)n1,/,?,1%,8%,-13,3
O=C(NCCc1ccccc1)c1ccc2c(c1)OCCO2,-24%,-30%,-1%,-4%,-37,-3
CCc1cc(=O)oc2cc(C)cc(OCC(=O)NCc3ccncc3)c12,2%,-1%,-6%,-12%,-8,2
CCN(CC(=O)Nc1ccc(OC)cc1)C(=O)COc1cccc2c1OC(C)(C)C2,/,?,-9%,?,/,/
O=C(N/N=C\CCc1ccccc1)c1ccco1,22%,-22%,2%,?,50*,38*
O=[N+]([O-])c1cccc(N/N=C/c2cccc3ccccc23)c1,-21%,62%,-48%,-76%,42*,30*
CC12COC3(C(=O)Nc4ccccc4)CC1CCC32C (stereo not given),-5%,45%,-1%,20%,13,8
O=C(O)COc1ccccc1C=NNC(=O)c1ccccc1NS(=O)(=O)c1cccs1,/,/,-7%,/,/,/
CSc1ccc(CN(C)C(=O)c2cc(=O)c3ccccc3o2)cc1,-19%,0%,-13%,27%,11,-1
O=C(O)CSc1nnc(-c2ccccc2O)n1Cc1ccccc1,2%,21%,7%,1%,2,-5
CC(=O)N[C@H]1C[C@@H]1c1ccccc1,-1%,20%,0%,13%,-4,-2
CC1(C)O[C@@H]2C[C@H]3[C@H]4C[C@H](F)C5=CC(=O)C=C[C@@]5(C)[C@@H]4[C@H](O)C[C@]3(C)[C@]2(C(=O)CO)O1,/,-10%[12.8 µM],/,-24%[12.8 µM],/,/
O=C1OC(c2ccc3c(c2)OCO3)N(C(=O)c2ccc(Cl)c(Cl)c2)c2ccccc21 (stereo not given),-59%,?,-25%,/,117*,39*
O=C(O)COCC(=O)N1CCCN(c2ccc(C(F)(F)F)cn2)CC1,2%,0%,-2%,25%,-9,-4
CN(CC(O)COc1ccccc1F)C1CCCCC1 (stereo not given),2%,-16%[5.75 µM],0%,35%,-6,1
O=C(O)CCC(=O)Nc1ccc(Oc2ncnc3cc(Cl)ccc23)nc1,9%,27%,2%,39%,-4,-2
O=C(NC1=NCCCCC1)c1cccc2ccccc12,/,11%,2%,20%,14,-2
O=C(Nc1ccc(Cl)cc1)Nc1ccc(N2CCOCC2)cc1,-7%,8%,3%,1%,30*,19*
SMILES,NS1 function inh,Pf growth 48h,SARS PLpro yeast,Pf growth 96h,Shiga toxin inh,CHX counter
O=C(/C=C/c1ccccc1F)N1CCN(c2ccccn2)CC1,-12%,?,-3%,-20%,24,17*
O=C(/C=C/c1ccccc1)NCCSc1ccc(Cl)cc1,-22%,13%,0%,0%,-4,-2
COc1ccc(-n2c(Cc3cccn3C)nnc2SCC(=O)Nc2ccccc2C)cc1,-2%,/,-2%,6.6µM*,-9,0
O=C(CSc1cccc[n+]1[O-])Nc1ccc2c(c1)OCO2,/,-12%,0%,-32%[5.75 µM],13,5
COc1ccc(CNC(=O)Cc2cn(C)c3ccccc23)c(OC)c1,-30%,12%,-2%,-10%,26,7
CC(=O)c1cccc(N(C(=O)c2ccccn2)C(C(=O)NC2CCCCC2)c2cccs2)c1 (stereo not given),5%,2.6µM*,?,1.7µM*,16,0
COc1ccc2c(c1)C(=O)CC(c1ccc(OC)c(OC)c1)O2 (stereo not given),3%,5%,0%,?,/,-4
Cc1nn(C)c(C(=O)NNC(=S)NC2CCCCC2)c1Br,-3%,82%,0%,5.2µM*,61*,45*
CCN(C(=O)COC(=O)c1oc2ccc(OC)cc2c1C)C1CCCCC1,/,6%,-4%,15%,/,/
CC(C)n1c(CSCc2ccc(Cl)cc2Cl)n[nH]c1=S,/,?,-6%,25%,-10,-3
O=C(CC(C(=O)O)P(=O)(c1ccccc1)c1ccccc1)c1ccccc1 (stereo not given),0%,25%,0%,-5%,4,2
Fc1ccccc1Cc1noc(CN2CCN(Cc3ccc4c(c3)OCO4)CC2)n1,-4%,31%,-2%,?,-2,-3
CCc1cc2c(s1)N(CC(=O)OC)C(=O)CN=C2c1ccccc1OC,-13%,7%,0%,8.3µM*,-6,11
CCN(CC)c1ccc(NC(=O)Nc2ccc(C(C)=O)cc2)cc1,1%,?,-4%,-4%,42,13
Cc1sc(NC(=S)Nc2ccc(F)cc2)c(C(N)=O)c1C,0%,34%,-2%,0%,48,-1
Cc1ccc(S(=O)(=O)CCC(=O)NC2CCCCC2)cc1,/,?,0%,?,/,/
CC(C)c1cc(=O)n2c(nc3ccccc32)[nH]1,-24%,-12%,-4%,?,27,13*
O=C(COC(=O)c1ccccc1C(=O)OCC(=O)NCCc1c[nH]c2ccccc12)NCCc1c[nH]c2ccccc12,/,9.3µM*,-4%,12µM*,/,/
Cc1ccc(Nc2nc3ccccc3n3nnnc23)cc1,-1%,28%,-1%,-24%,71*,26*
O=C(CC1C(=O)NCCN1Cc1ccccc1C(F)(F)F)NCCc1ccccn1 (stereo not given),2%,11%,2%,-13%,-11,-1
Cn1c(CSCc2ccccc2)nnc1SCC(=O)Nc1nccs1,2%,?,1%,5.9µM*,5,4
Nc1nc(SCC(=O)N2CCCCC2)[nH]c(=O)c1NC(=O)c1ccccc1F,-11%,3%,-5%,?,-10,-3
Oc1ccc2ccccc2c1C=Nc1ccccc1Br,9%,2%,1%,18%,-7,1
Cc1ccc(OCc2cc(C(=O)NCCn3cccn3)no2)cc1C,-28%,19%,2%,?,48*,22
Nc1ccc(C(=O)N/N=C/c2ccc(N3CCOCC3)s2)cc1,/,/,3%,/,/,/
O=C(N/N=C/c1ccncc1)c1ccccn1,8%,64%,-1%,?,72*,35*
